Legend:
Type in all cases: functional
[1] = test system: Plasmodium falciparum; test: GSK_TCMDC: Inhibition of Plasmodium falciparum 3D7 in whole red blood cells, using parasite LDH activity as an index of growth. Test compounds present at 2uM
[2] = test system: Plasmodium falciparum; test: GSK_TCMDC: Inhibition of Plasmodium falciparum Dd2 in whole red blood cells, using parasite LDH activity as an index of growth. Test compounds present at 2uM
[3] = test system: HepG2; test: GSK_TCMDC: Percent inhibition of human HepG2 cell line. Test compounds present at 10uM.

Row | SMILES | Inhibition [1] [%] | Inhibition [2] [%] | Inhibition [3] [%]
1 | COc1ccc(C=NNc2ccnc3cc(F)c(C)cc23)c2ccccc12 | 100 | 85 | 0
2 | Cc1cc(NC(=O)c2cccs2)ccc1OC1CCN(Cc2ccccc2)C1.O=C(O)C(F)(F)F (configuration not stated) | 84 | 87 | 7
3 | O=C(COc1ccccc1)Nn1cnc2ccccc21 | 91 | 0 | 2
4 | COc1ccc(Nc2cc(C)c3cc(NC(=O)c4ccncc4)ccc3n2)cc1 | 98 | 26 | 0
5 | CCOc1cc(C(=O)N[C@@H](Cc2ccccc2)[C@H](O)CNCc2cccc(OC)c2)cc(N2CCCCS2(=O)=O)c1.Cl | 97 | 94 | 3
6 | O=C(NCCN1CCOCC1)c1csc(C2CCCN(C(=O)c3ccc(O)c(-c4cc(Cl)cc(Cl)c4)c3)C2)n1 (configuration not stated) | 97 | 50 | 12
7 | COc1ccc(CNC(=O)NC2CCN(c3ccnc(Nc4cc(OC)c(OC)c(OC)c4)n3)C2)cc1 (configuration not stated) | 91 | 90 | 0
8 | Clc1ccc2c(NCc3ccc4c(c3)OCO4)ccnc2c1 | 100 | 97 | 6
9 | N#Cc1cccc(-c2nc(NCc3cccc(C(F)(F)F)c3)nn2-c2cccc(C(F)(F)F)c2)c1 | 94 | 88 | 12
10 | COc1cc2c(cc1N(C(C)C)S(=O)(=O)c1sc3ccc(Cl)cc3c1C)CCNCC2.Cl | 91 | 70 | 98
11 | COc1ccc2nccc([C@@H](O)CN3CCC(NC(=O)c4cc5ccccc5[nH]4)CC3)c2c1.CS(=O)(=O)O | 96 | 55 | 19
12 | O=C(O)C(F)(F)F.O=S(=O)(NCCN1CCCC1)c1ccc(-c2cccc(CNC3Cc4ccccc4C3)c2)cc1F | 98 | 62 | 41
13 | C[C@@H](Oc1cc(-n2cnc3ccc(OCC4CCN(S(C)(=O)=O)CC4)cc32)sc1C(N)=O)c1ccccc1C(F)(F)F | 84 | 50 | 31
14 | Cc1[nH]c(C)c(C(F)(F)F)c(=O)c1-c1ccc(Oc2ccc(OC(F)(F)F)cc2)cc1 | 97 | 96 | 0
15 | CC(C)CNCc1cccc(-c2ccc(CN(C(=O)NCCc3ccccc3)C3CCN(Cc4ccccc4)CC3)cc2)c1.O=C(O)C(F)(F)F | 98 | 47 | 99
16 | CC1CC(NCCCNc2cc(=O)c3ccccc3[nH]2)c2cc(Cl)c(Cl)c(Cl)c21 (configuration not stated) | 100 | 69 | 0
17 | CS(=O)(=O)CCNCc1ccc(-c2ccc3c(Nc4ccc(Cl)cc4F)ccnc3c2)o1 | 99 | 98 | 6
18 | O=c1ccc2ccc(F)cc2n1CCN1CCC(NCc2ccc(-c3ccccn3)s2)CC1 | 98 | 30 | 0
19 | COc1ccccc1N1CCN(Cc2c(NC(C)=O)sc(C)c2C)CC1 | 95 | 80 | 9
20 | CN(/N=C/c1ccc(Cl)cc1)c1nc(NCCc2ccc(O)cc2)nc(N2CCNCC2)n1 | 100 | 97 | 10

Row | SMILES | Inhibition [1] [%] | Inhibition [2] [%] | Inhibition [3] [%]
21 | Cc1cc(NC(=O)Nc2ccc(C#N)cc2)c2ccccc2n1 | 100 | 49 | 88
22 | CCCCCN1CCC(NS(=O)(=O)c2cccc(C(=O)Nc3ccc(C(F)(F)F)cc3)c2)C1.O=C(O)C(F)(F)F (configuration not stated) | 95 | 5 | 45
23 | C=C1C(C(=O)OCC)=CN(CC)c2cc(O[C@H]3CCN(C(=O)OC(C)(C)C)C3)ccc21 | 98 | 75 | 9
24 | Cc1cc(N[C@@H](Cc2ccccc2)C(=O)NC2CCCC2)nc(NCCc2cccs2)n1.O=C(O)C(F)(F)F | 99 | 14 | 0
25 | CCN(CC)CCc1ccc2c(=O)cc(CCc3cccc(F)c3F)n(CC(=O)N(C)Cc3ccc(-c4ccc(C(F)(F)F)cc4)cc3)c2c1.O=C(O)C(O)C(O)C(=O)O | 97 | 45 | 98
26 | Cc1cccc(Nc2c(-c3cc(Br)ccc3O)nc3ncccn23)c1 | 100 | 98 | 0
27 | COc1cc2nc(N(C)C)nc(Nc3ccc(OCc4ccccc4)cc3)c2cc1OC | 100 | 100 | 91
28 | COc1ccc2nccc([C@@H](O)CN3CCC(NCc4cc5oc(=O)[nH]c5cc4F)CC3)c2c1.O=C(O)C(=O)O | 99 | 4 | 0
29 | Cl.NC(=O)N1CCN(Cc2ccc(Br)cc2)CC1 | 96 | 0 | 83
30 | O=C(Nc1ccc(Cn2nc(Cl)c(N3CCNCC3)cc2=O)cc1)Nc1ccc(-c2ccccc2)cc1.O=C(O)C(F)(F)F | 97 | 49 | 99
31 | COc1cc(NC(=O)N2CCc3cc(OC)c(OCCN4CCCCC4)cc32)cc(C(F)(F)F)c1.O=C(O)C(=O)O | 93 | 10 | 9
32 | O=C(c1cc2cccc([N+](=O)[O-])c2[nH]1)N1CCC(CCN2CCC(c3c[nH]c4ccccc34)CC2)CC1 | 89 | 24 | 45
33 | Cc1cc(NCCC(=O)NCCOc2ccccc2)nc(NCCOc2ccccc2)n1.O=C(O)C(F)(F)F | 92 | 20 | 8
34 | O=C(NC1CCCCC1)N(Cc1ccc(-c2cccc(CNCc3ccc4c(c3)OCO4)c2)cc1)C1CCN(Cc2ccccc2)CC1.O=C(O)C(F)(F)F | 100 | 72 | 23
35 | Cn1nc(-c2ccc(CN[C@@H]3CCc4ccc(O)cc43)cc2)c2cnc(NCCCN3CCCC3)nc21 | 100 | 61 | 8
36 | Cc1cc(C)cc(CC(=O)N2CCC(n3c(C)nc4ccc(C)cc43)CC2)c1 | 100 | 100 | 52
37 | COc1ccc(CCNC(=O)c2cc(C)ccc2O)cc1-c1ccc(C(C)(C)C)cc1 | 97 | 94 | 1
38 | CC(C)c1ccc(NC(=O)c2ccc(C(=O)NC3CCN(CC4CCCCC4)CC3)cc2)cc1.O=C(O)C(F)(F)F | 98 | 5 | 34
39 | Cc1cc2nc(-c3ccc(/C=C/C(=O)NC4CCN(Cc5ccccc5)CC4)cc3)[nH]c2cc1C | 98 | 89 | 18
40 | COc1ccccc1N(C)CCNc1cc(C)nc(Nc2ccc(C)cc2)n1 | 93 | 25 | 9

Row | SMILES | Inhibition [1] [%] | Inhibition [2] [%] | Inhibition [3] [%]
41 | Br.COc1ccc(OCCCCON2C(=N)N=C(N)NC2(C)C)cc1 | 92 | 95 | 54
42 | CCc1cc2c3c(N)nc(N)nc3ccc2n1CC | 93 | 0 | 62
43 | N#Cc1ccc(NC2(C(=O)N3CCN(c4cccc(Cl)c4)CC3)CC2)c2ccccc12 | 94 | 66 | 0
44 | CN(C)CCN1CCN(Cc2ccc(-c3cccc(-c4nc5ccccc5[nH]4)c3)cc2)CC1.O=C(O)C(F)(F)F | 100 | 100 | 25
45 | CC(C)N1CCN(CCCCNc2c3ccccc3nc3ccccc23)CC1.Cl | 100 | 0 | 38
46 | COCCNCc1cccc(-c2ccc3nccc(Nc4cc(O)ccc4C)c3c2)c1 | 100 | 92 | 0
47 | COc1cc2c(cc1S(=O)(=O)c1ccc(OCc3ccc(Cl)cc3)cc1)CCN(Cc1ccc(NC(C)=O)s1)CC2 | 89 | 0 | 3
48 | Cc1ccc(S(=O)(=O)N2CCN(C(=O)c3cc(-c4cccs4)n[nH]3)CC2)c(C)c1 | 85 | 81 | 0
49 | O=C(NCC1CC1)C1CCN(C(c2ccccc2)c2ccc(Cl)c(Cl)c2)CC1 (configuration not stated) | 97 | 96 | 7
50 | Cc1noc(-c2cccs2)c1C(=O)NC(C)c1cccc2ccccc12 (configuration not stated) | 97 | 95 | 0
51 | CCc1ccc(C2=Nn3c(nnc3-c3cccs3)SC2)cc1 | 93 | 20 | 9
52 | Cc1cc(-c2ccc3c(c2)CCN(CCCOc2ccc4c(c2)CCN4C(=O)/C=C/c2ccccc2Cl)CC3)no1 | 88 | 50 | 52
53 | COc1cc(-c2ccc(-c3cnc(N)nc3OC)[nH]2)cc(OC)c1OC | 100 | 54 | 0
54 | Cc1cccc2nc(-c3ccc(-c4cccc(CNCCc5ccncc5)c4)cc3)[nH]c12.O=C(O)C(F)(F)F | 100 | 95 | 28
55 | CN(C)CCCc1cc2c(cc1Cl)CCN2C(=O)Nc1ccc(-c2ccncc2)c2ccccc12 | 94 | 0 | 4
56 | COc1cccc(OC)c1OCCCOc1c(C)nc(N)nc1N.Cl | 97 | 0 | 31
57 | CCOc1c(CNCCCNc2nc3ccccc3[nH]2)cc(Br)cc1OC.Cl | 99 | 0 | 29
58 | Cc1cccc2nc(-c3ccc(-c4ccc(CN5CCCC(N)C5)cc4)s3)[nH]c12.O=C(O)C(F)(F)F (configuration not stated) | 100 | 100 | 29
59 | C=CCN(c1nc(NC)nc(NCc2c(OC)cccc2OC)n1)C1CCCC1 | 85 | 70 | 18

— ChEMBL document CHEMBL1157539, “Thousands of chemical starting points for antimalarial lead identification” (Nature, 2010)
